Experimental findings from PubChem BioAssay AID1850 (Southern Research Specialized Biocontainment Screening …, 2009) are described below.

Molecules are shown by their SMILES. The whole screen tested about 310,000 compounds, of which about 1,000 (0.32%) were called active. A selection follows. Measured potencies and affinities stand elsewhere. Unmarked numbers belong to inactive results. The rule behind the calls is not given here.

As usually defined, the inhibition is the change of the read-out against control, counted positive when it falls.

The nature of this assay: Inhibition of PhoP regulon, Salmonella typhi GFP reporter cells, confirmation, 4 h (AID 1850).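 Note: 0% = induced wells with vehicle and 100% = uninduced wells.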 To be noted: Salmonella Typhi PhoP-promoter GFP reporter, fluorescence, at 50 µM, hits give high values.
On to `COC1(OC)N=C(N)C2(C#N)C(c3ccccc3)NC(C)=CC12C#N` (stereo not given), for which the inhibition was 22.3%.

Turning to `CC(Oc1ccc(Br)cc1)C(=O)N(C)CC(=O)Nc1ccc(N2CCOCC2)cc1` (stereo not given), the inhibition is -2.3%.

Turning to `Cc1cc(OC2CCCCC2)nc(NCc2ccccc2)n1`, the inhibition is -3.41%.

On to `Cc1cc(Nc2ccccc2)nc(NCc2ccccc2)n1`, for which the inhibition was -0.96%.

For `Cc1cc(Nc2cccc(F)c2)nc(NCc2ccccc2)n1`, the inhibition is -0.63%.

Consider `Cc1cc(N2CCCCC2)nc(NCc2ccccc2)n1`, for which the inhibition was 5.84%.

On to `CCCCNc1cc(C)nc(NCc2ccccc2)n1`, for which the inhibition was 15.8%.

`Cc1cc(N2CCN(c3ccccc3)CC2)nc(NCc2ccccc2)n1`: the inhibition was -4.52%.

As for `Cc1ccc(/C=N/Nc2cc(C)nc(NCc3ccccc3)n2)cc1`, the inhibition is 8.63%.

With `Cc1cc(N/N=C/c2ccccc2)nc(NCc2ccccc2)n1`, the inhibition was -6.44%.

For `CCOc1ccc(S(=O)(=O)Nc2ccccc2C(=O)NCc2ccco2)cc1`, the inhibition is -4.17%.

On to `CCOCCCNC(=O)c1ccc(N(C)S(=O)(=O)c2ccc(OC)cc2)cc1`, for which the inhibition was -7.69%.

Turning to `CCCCCC(O)CCC(=O)NNC1=CC(=O)CC(C)(C)C1` (stereo not given), the inhibition is 5.33%.

`CC(=O)NCCCC(=O)NN1C(=S)N(Cc2ccccc2)C(=O)C1CC(=O)Nc1cccc(C)c1` (stereo not given): the inhibition is -3.38%.

On to `COc1ccc(CCNC(=O)c2ccc(OCC(=O)N3CCOCC3)c(OC)c2)cc1OC`, for which the inhibition is 2.3%.

Take `O=C(NC(=S)Nc1ccc(S(=O)(=O)Nc2nccs2)cc1)c1cccc(F)c1`: the inhibition was 9.55%.

For the compound `O=C(Nc1cccc(N=Cc2cc(Br)cc(Br)c2O)c1)c1ccco1`, the inhibition is 18.1%.

Regarding `O=C(Nc1cc(Br)c(O)c(Br)c1)c1cccc(NC(=O)c2ccco2)c1`, the inhibition was -5.68%.

In the case of `O=C(Nc1cccnc1)c1ccc(Br)c(S(=O)(=O)N2CCCC2)c1`, the inhibition was 1.47%.

As to `O=C(Nc1nnc(-c2ccccn2)o1)c1cccc(Br)c1`, the inhibition was 3.24%.

Regarding `O=C(Nc1nnc(-c2ccco2)o1)c1ccc(Cl)cc1`, the inhibition is 0.38%.

On to `Cc1cccc(C(=O)Nc2nnc(-c3ccco3)o2)c1`, for which the inhibition is -1.28%.

With `O=C(Nc1nnc(-c2ccccn2)o1)c1ccc(Br)cc1`, the inhibition is -1.87%.

For the compound `Cc1cccc(CC(=O)N2CCC(n3nccc3NC(=O)C3CC3)CC2)c1`, the inhibition was -7.5%.

Turning to `O=C(NCc1ccccc1)c1nc(-c2cccs2)no1`, the inhibition was -1.19%.

Take `CN(Cc1ccon1)C(=O)C1CCC(=O)N(Cc2ccc(Cl)cc2)C1` (stereo not given): the inhibition was -14.1%.

`Cc1cc(C(=O)CC#N)c(C)n1-c1ccc(OC(F)F)cc1`: the inhibition is -0.727%.

Turning to `O=C(C[n+]1ccc2ccccc2c1)c1cccc2ccccc12`, the inhibition is -0.15%.

Turning to `Cc1ccc(S(=O)(=O)NNC(=O)c2sc(=S)n(C)c2C)cc1`, the inhibition is -24.1%.

Take `Cc1ccc(N2C(=O)C3C4C=CC(CNC(=S)N5CCN(c6ccccn6)CC5)(O4)C3C2=O)cc1` (stereo not given): the inhibition was 5.6%.

Turning to `COc1ccc(/C=N\NC(=O)c2cccc(F)c2)cc1COc1ccccc1`, the inhibition is -7.03%.

As to `C=CC1=C(C(=O)O)N2C(=O)C(NC(=O)Cc3ccccc3)C2SC1` (stereo not given), the inhibition was -5.97%.

Turning to `C[C@H]1[C@H](NC(=O)C(=NOC(C)(C)C(=O)O)c2csc(N)n2)C(=O)N1S(=O)(=O)O`, the inhibition is 1.3%.

For `CC1=C(C(=O)O)N2C(=O)C(NC(=O)CCCC(=O)O)C2SC1` (stereo not given), the inhibition was 10.9%.

For `CC1=C(C(=O)O)N2C(=O)C(NC(=O)c3ccn(C)n3)C2SC1` (stereo not given), the inhibition was 7.91%.

Turning to `O=C(O)C[C@H]1c2ccccc2S(=O)(=O)N1c1ccccc1`, the inhibition is -12.5%.

As for `Cc1nn(Cc2noc(C(=O)NCc3ccc(F)cc3)n2)c(C)c1Br`, the inhibition was 5.51%.

Regarding `O=C(CCc1nnc(Cc2cccc(C(F)(F)F)c2)o1)NC1CC1`, the inhibition was 2.17%.

With `COc1ccc(N(CC(=O)Nc2ccccc2C(=O)NCCc2ccccc2)S(C)(=O)=O)cc1OC`, the inhibition is -12.9%.

Turning to `CC(=O)Nc1ccc(S(=O)(=O)Oc2ccccc2N2C(=O)C3C4CCC(C4)C3C2=O)cc1` (stereo not given), the inhibition is 1.86%.

As for `COc1ccc(N(CC(=O)NC2CC3CCC2C3)S(=O)(=O)c2ccc(C)cc2)cc1` (stereo not given), the inhibition is -6.68%.

Consider `CN(C)CCCNc1ccc(-c2n[nH]c(=O)c3ccccc23)cc1[N+](=O)[O-]`, for which the inhibition was -4.76%.

With `Cc1ccc2nc(C)c(Cl)c(=O)n2c1`, the inhibition is -9.57%.

As for `COc1ccc(CCNC(=O)CCCCC(=O)NCCc2ccc(OC)cc2)cc1`, the inhibition is -3.5%.

Turning to `O=S(=O)(NC1CCCCCC1)c1cccc2cccnc12`, the inhibition is 5.87%.

As for `COc1ccc(C(=O)O/N=C(/c2ccccc2)c2ccncc2)cc1OC`, the inhibition was -4.7%.

On to `COc1c(O)c(O)c2oc(-c3ccccc3)cc(=O)c2c1OC`, for which the inhibition is 9.73%.

For the compound `O=c1cc(-c2ccc(O)cc2)oc2cc(O)cc(O)c12`, the inhibition is 1.38%.

As to `CCOC(=O)CC1(C)OCC(C[N+]2(C)CCCCC2)O1` (stereo not given), the inhibition was 5.82%.

For `COC(=O)[C@@H]1C[C@@]2(O)[C@H](O)[C@H](O)[C@H](O)C[C@H]2N1Cc1ccc(-c2ccccc2)cc1`, the inhibition was -7.22%.

Consider `CC1CCN(CCNC(=O)c2ccc3c(=O)n(Cc4ccc(Cl)cc4)c(=S)[nH]c3c2)CC1`, for which the inhibition was 4.39%.

As for `COC(=O)c1ccc2c(=O)n(Cc3ccc(C(=O)NCCCN4CCC(C)CC4)cc3)c(=S)[nH]c2c1`, the inhibition is 2.98%.

For `COc1ccc(S(=O)(=O)NN(C)c2ncc(C(F)(F)F)cc2Cl)cc1`, the inhibition is 2.03%.

Take `CC(=O)NCCC(=O)NCC1(N(C)Cc2ccccc2)Cc2ccccc2C1`: the inhibition was -1.56%.

As for `c1ccc(-c2cc(N3CCCCC3)nc(-c3ccccc3)n2)cc1`, the inhibition is 5.32%.

As for `CO[C@@]12[C@H](COC(N)=O)C3=C(C(=O)C(C)=C(N)C3=O)N1C[C@@H]1N[C@@H]12`, the inhibition was 6.71%.

As for `O=C(ONC1=NCCCCC1)c1cccc([N+](=O)[O-])c1`, the inhibition is -5.28%.

In the case of `Cc1ccnc(-n2c(C)nc3ccccc3c2=O)c1`, the inhibition is -16%.

Consider `O=C(NC1CC2CCCC(C1)N2C(=O)Nc1ccccc1)c1ccccc1` (stereo not given), for which the inhibition was -0.41%.

For `COc1cc(C)c(CN2CCC(n3nccc3NC(=O)C3CCOC3)CC2)cc1C` (stereo not given), the inhibition is -6.02%.

In the case of `CC(C)N1CC(C(=O)Nc2ccc(C#N)cc2)CC1=O` (stereo not given), the inhibition was -2.49%.

Take `Cc1ncc(CC(=O)n2cc(C(=O)c3cc(F)ccc3O)cn2)s1`: the inhibition was 23.5%.

With `Cc1cc(Cl)ccc1OCC(=O)n1cc(C(=O)c2cc(Cl)ccc2O)cn1`, the inhibition is -8.17%.

`O=C(NCCc1ccccc1)c1nccc2ccccc12`: the inhibition is 3.49%.

Take `COCCC(=O)N1CCC(Oc2ccc(C(=O)N3CCC[C@H]3CO)cc2)CC1`: the inhibition is -1.9%.

For the compound `CCOC(=O)C1CCCN(C2CCN(Cc3nc(Cc4ccccc4)no3)CC2)C1` (stereo not given), the inhibition is -4.46%.

For `CS(=O)(=O)c1ccc(C(=O)NCc2ccccc2F)cc1`, the inhibition was 2.01%.

As to `O=C(O)c1cc(S(=O)(=O)NC(CO)C(O)c2ccc([N+](=O)[O-])cc2)ccc1Br` (stereo not given), the inhibition was 5.04%.

On to `CS(=O)(=O)c1ccc(C(=O)NC(Cc2ccccc2)c2ccccc2)cc1` (stereo not given), for which the inhibition is 2.4%.

Regarding `Cc1ccc(NC(=S)NC(CO)C(O)c2ccc([N+](=O)[O-])cc2)cc1` (stereo not given), the inhibition was 8.81%.

`Cc1ccc(-n2nc(C(=O)NN)c(C)c(C#N)c2=O)cc1Cl`: the inhibition is -0.01%.

Take `CCOC(=O)N1CCC(NC(=O)c2ccccc2C(=O)O)CC1`: the inhibition is 2.93%.

For `CCN(CC)S(=O)(=O)c1ccc(C)c(NC(=O)COc2ccc3c(C)cc(=O)oc3c2)c1`, the inhibition was -6.3%.

Consider `CCCn1nnc(NC(=O)c2ccc([N+](=O)[O-])cc2Cl)n1`, for which the inhibition was -8.6%.

Regarding `Fc1ccc(-c2nc3ccccn3c2NCc2ccc3c(c2)OCO3)cc1`, the inhibition was -6.33%.

As to `Cc1ccc(CNC(=O)C(=O)NCCC2=CCCCC2)cc1`, the inhibition was -20.6%.

In the case of `O=C(NCCC1=CCCCC1)C(=O)NCc1ccccc1`, the inhibition is -1.97%.

For `Clc1ccc(CNCCC2=CCCCC2)cc1`, the inhibition was -4.93%.

On to `Cc1ccc(NC(=S)NCCC2=CCCCC2)cc1`, for which the inhibition is -0.73%.

Regarding `CC(C)[C@H](NC(=O)c1ccccc1Cl)C(=O)OCc1cc([N+](=O)[O-])cc2c1OCOC2`, the inhibition is -4.37%.

Consider `O=C(O)CCC(=O)Nc1nc2nccc(-c3ccccc3)n2n1`, for which the inhibition is -7.87%.

As to `CCOc1cc(/C=C2/C(=N)N3N=C(C)SC3=NC2=O)ccc1OS(=O)(=O)c1ccc(C)cc1`, the inhibition was 18.2%.

Turning to `O=C(Nc1cc2c3c(c1)CC(=O)N3CCC2)c1ccc(Br)o1`, the inhibition was 2.71%.

Regarding `CCNC(=S)NNC(=O)c1cc(-c2cccc(OCC)c2)nc2ccccc12`, the inhibition is 10.8%.

In the case of `O=C(CCc1ccccc1)NNC(=O)c1ccccc1Br`, the inhibition was -5.24%.

Consider `CCNc1ccc(C2(O)C(=O)c3ccccc3C2=O)cc1`, for which the inhibition is -8.28%.

With `Cc1ccc([N+](=O)[O-])c2cccnc12`, the inhibition is -3.26%.

Regarding `Clc1cc2cccnc2c2ccccc12`, the inhibition is -17.8%.

With `Oc1c(I)cc(I)c2cccnc12`, the inhibition is 8.57%.

On to `O=[N+]([O-])c1cc2cccnc2c2ncccc12`, for which the inhibition is -13.3%.

For the compound `O=[N+]([O-])c1ccc(Cl)c2cccnc12`, the inhibition is -13%.

Turning to `O=[N+]([O-])c1ccc(O)c2cccnc12`, the inhibition was 2.39%.

Consider `Oc1ccc(F)c2cccnc12`, for which the inhibition is 8.36%.

As for `O=[N+]([O-])c1cccc2c(Cl)ccnc12`, the inhibition is 5.29%.

For the compound `Cc1oc2cc3oc(=O)c(CC(=O)NCC(=O)N[C@@H](C(=O)O)c4ccccc4)c(C)c3cc2c1C`, the inhibition was 3.13%.
